Experimental data from PubChem BioAssay (NCI).
Compounds without any hit were thinned out: in the full panel of roughly 79,000, 15% have a hit. Rule as the data show it: active = growth inhibition above about 70%; inactive = the rest.

Tests used:
[1] = NCI Yeast Anticancer Drug Screen. Data for the rad50 strain (AID 155);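 also: 0% = growth of vehicle-only cultures of the same strain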; conditions: S. cerevisiae rad50 strain growth inhibition; at 50.0 µM; stronger effect = higher value
Summary of the method: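 Readout: growth inhibition relative to vehicle-treated cultures. Compound exposure was carried out in a genetically defined yeast strain deficient in DNA damage repair.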

[2] = NCI Yeast Anticancer Drug Screen. Data for the mec2-1 strain (AID 157); conditions: S. cerevisiae mec2-1 strain, at 50.0 µM, stronger effect = higher value
Summary of the method: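 Vehicle-treated cultures served as reference for growth inhibition of compound-exposed mec2-1 yeast.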

[3] = NCI Yeast Anticancer Drug Screen. Data for the sgs1 mgt1 strain (AID 161);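 also: 0% = growth of cultures given vehicle only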; conditions: S. cerevisiae sgs1 mgt1 strain, at 50.0 µM, stronger effect = higher value
Summary of the method: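 Mutant yeast exposed to compound; growth scored against vehicle-only wells.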

[4] = NCI Yeast Anticancer Drug Screen. Data for the cln2 rad14 strain (AID 165);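 also: 0% = growth equal to vehicle treated cultures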; conditions: S. cerevisiae cln2 rad14 strain, at 50.0 µM, stronger effect = higher value
Summary of the method: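 Each compound was tested on cln2 rad14 yeast. Inhibition of growth was calculated against vehicle-exposed controls.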

[5] = NCI Yeast Anticancer Drug Screen. Data for the bub3 strain (AID 167); conditions: S. cerevisiae bub3 mutant strain, at 50.0 µM, stronger effect = higher value
Summary of the method: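 Readout: yeast growth inhibition, expressed relative to vehicle-only wells. The test organism is a mutant strain from a panel with lesions in DNA repair or checkpoint genes.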

[6] = NCI Yeast Anticancer Drug Screen. Data for the mlh1 rad18 strain (AID 175); conditions: S. cerevisiae mlh1 rad18 strain growth inhibition; at 50.0 µM; stronger effect = higher value
Summary of the method: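 Vehicle-treated cultures served as the reference for growth inhibition in a yeast strain carrying DNA damage repair alterations exposed to each compound.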

Measured: growth inhibition

O=Cc1cc2c(cc1-c1cc3c(cc1C=O)OCO3)OCO2
inactive: [1] -3.4% | [2] 8.25% | [3] 6.6% | [4] 9.85% | [5] 13.1% | [6] 0.75%

CCNC(=O)C1CCCN1C(=O)C(CCCN=C(N)N)NC(=O)C(CC(C)C)NC(=O)C(Cc1c[nH]c2ccccc12)NC(=O)C(Cc1ccc(O)cc1)NC(=O)C(CO)NC(=O)C(Cc1c[nH]c2ccccc12)NC(=O)C(Cc1cnc[nH]1)NC(=O)C1CCC(=O)N1 (configuration not stated)
inactive: [1] -11.6% | [2] -10.6% | [3] -18.5% | [4] -21.6% | [5] 6.05% | [6] 10.2%

O=C(CN1CCCCC1)c1ccc(CCc2ccc(C(=O)CN3CCCCC3)cc2)cc1
inactive: [1] 35% | [2] 11.3% | [3] 33.9% | [4] -61.1% | [5] 6.5% | [6] 32.2%

CC(=O)OCCc1nnnn1C
inactive: [1] 4.9% | [2] -9.95% | [3] -14.6% | [4] -22.5% | [5] 2.45% | [6] 10.4%

O=C(O)c1ccc(B(O)O)cc1[N+](=O)[O-]
inactive: [1] 11.8% | [2] 4.75% | [3] 7.35% | [4] 8.7% | [5] 34.9% | [6] 5.15%

CC1=C(C(=O)CC(=O)Nc2ccc(Cl)c(Cl)c2)Sc2ccccc2N1
inactive: [1] 8.1% | [2] 21.9% | [3] -4.3% | [4] 13.7% | [5] 0.25% | [6] 20.9%

O=C(/C=C(/Nc1ccccc1)c1ccccc1)c1ccccc1
inactive: [1] 7.3% | [2] 11.4% | [3] 8.9% | [4] 35.5% | [5] 15.9% | [6] 34.2%

c1ccc(-c2nnc(-c3ccc4ccccc4c3)o2)cc1
inactive: [1] -0.1% | [2] -6.5% | [3] 1.1% | [4] -40% | [5] 13.4% | [6] -2%

C=C(C)/C=C/S(=O)c1ccccc1 (configuration not stated)
inactive: [1] -3.3% | [2] -2.85% | [3] 10.3% | [4] -5.35% | [5] -16.4% | [6] -5.15%

CCOC(=O)/C(=C\c1ccc(N(C)C)cc1)c1nc2ccccc2[nH]1
inactive: [1] 38% | [2] 21.6% | [3] 47.1% | [4] 13.1% | [5] 40.5% | [6] -2.75%

C/C(=N\S(=O)(=O)c1ccc([N+](=O)[O-])cc1)OCC(C)C
inactive: [1] 11.2% | [2] -8.4% | [3] 14.7% | [4] -47.9% | [5] 10.7% | [6] 2.25%

O=C(Nc1cccc(Cl)c1Cl)Oc1cccc2ccccc12
inactive: [1] 21.4% | [2] 5.15% | [3] 12.4% | [4] 8.65% | [5] 24.5% | [6] 16.4%

Cc1ccc(C(=O)NC2CCCCC2)cc1N=NN(C)C
inactive: [1] 31.4% | [2] -7.55% | [3] 18.7% | [4] 19.1% | [5] 9.45% | [6] -11.4%

CC(=O)c1cccc(NC(=O)N(C)C2CCCCC2)c1
inactive: [1] 5.65% | [2] 13.7% | [3] -3.65% | [4] -15.6% | [5] -7.45% | [6] -22.1%

Cc1cc2nc3c(C(OC4OC(CO)C(O)C(O)C4O)C(O)CO)nn(-c4ccccc4)c3nc2cc1C (configuration not stated)
inactive: [1] -23% | [2] -13.8% | [3] -35.1% | [4] 0.25% | [5] -26.9% | [6] 0.75%

CCCCC(CC)COC(=O)Cc1ccccc1 (configuration not stated)
inactive: [1] 17.3% | [2] 17.1% | [3] 15.8% | [4] -5.85% | [5] 40.1% | [6] 34.7%

Cc1cc2c(cc1C)NC1=C(N2)OC(c2cccc(O)c2)C1=O (configuration not stated)
inactive: [1] 1.9% | [2] -16.9% | [3] 1.55% | [4] 4.4% | [5] -31.4% | [6] 11.8%

C/C(=C\C(=O)c1cccc([N+](=O)[O-])c1)c1cccc([N+](=O)[O-])c1
inactive: [1] 1.35% | [2] 15.3% | [3] 0.7% | [4] -21.6% | [5] 2.6% | [6] 29.6%

CC1O[C@@]2(CC[C@H]3[C@@H]4CCC5=CC(=O)CC[C@]5(C)[C@H]4CC[C@@]32C)C1=O (some centres not stated)
inactive: [1] -0.55% | [2] 4.95% | [3] 11.4% | [4] -16.8% | [5] 26.9% | [6] 25.9%

CCN(CC)CCOC1CCCCC1Cc1ccccn1 (configuration not stated)
inactive: [1] -1.55% | [2] 14.8% | [3] 8.85% | [4] -25.2% | [5] -3.65% | [6] 5.85%

Cc1ccc(C(=O)c2ccccc2)cc1C[N+](C)(C)C
inactive: [1] 20.3% | [2] 3.35% | [3] 10.3% | [4] 12% | [5] -5.3% | [6] 4.9%

Cc1cc(=O)[nH]c2ccc(-c3ccc4[nH]c(=O)cc(C)c4c3)cc12
inactive: [1] 21.4% | [2] -17.2% | [3] 31.3% | [4] 5.15% | [5] 23.1% | [6] 18%

Cc1ccc(S(=O)(=O)N2c3ccccc3[C@H]3CCC=C[C@H]32)cc1
inactive: [1] -13.2% | [2] 17.8% | [3] -19.4% | [4] -20.6% | [5] 30.6% | [6] -15.4%

Cc1ncc(CSCC(=O)O)c(N)n1
inactive: [1] 3.5% | [2] -16.1% | [3] -5.05% | [4] -9.05% | [5] -8.7% | [6] -8.55%

CC(C)C(N)C(=O)NC(C(=O)O)C(C)C (configuration not stated)
inactive: [1] 12.8% | [2] -9.35% | [3] -4.3% | [4] -19.5% | [5] -0.6% | [6] 19.3%

c1ccc(OCCCCN2CCNCC2)cc1
inactive: [1] 1.85% | [2] -14.3% | [3] 14.3% | [4] -10.1% | [5] 8.3% | [6] -10.2%

COC(=O)C1(C(=O)OC)CC(=O)c2c(OC(=O)c3cccc(OC)c3C#N)ccc(OC(=O)c3cccc(OC)c3C#N)c2C1
inactive: [1] 1.05% | [2] 3.95% | [3] -11.5% | [4] -4.35% | [5] 0.05% | [6] 16.9%

O=C(O)C1C2C=CC(O2)C1C(=O)NCc1ccccn1 (configuration not stated)
inactive: [1] -3.5% | [2] -26.5% | [3] -7.3% | [4] -22.6% | [5] -37% | [6] 9.85%

Cc1ccc(S(=O)(=O)NC(=O)NCCCS(C)=O)cc1 (configuration not stated)
inactive: [1] -3.5% | [2] -6.5% | [3] 6.8% | [4] -7.8% | [5] 2.9% | [6] 10.3%

CCOC(=O)C(C)CC(C)C(=O)OCC (configuration not stated)
inactive: [1] 20.6% | [2] -26% | [3] -19.3% | [4] -2.85% | [5] 9.9% | [6] 2.5%

CCOC(=O)C(C#N)(Cc1c(-c2ccccc2)[nH]c2ccccc12)NC(C)=O (configuration not stated)
inactive: [1] -4.25% | [2] 0.75% | [3] 4.85% | [4] -14.6% | [5] 7.9% | [6] 6.15%

C/C(=N\N)C1C(=O)c2ccccc2C1=O
inactive: [1] 6.1% | [2] 5.05% | [3] 13.7% | [4] 20.8% | [5] 8.8% | [6] 11.3%

C/C(=N\N=C(/C)c1cccc2ccccc12)c1cccc2ccccc12
inactive: [1] -8.9% | [2] -0.65% | [3] 4.7% | [4] -15.9% | [5] -17.7% | [6] -36.2%

O=[N+]([O-])/C(N=Nc1ccc2ccccc2c1Br)=N/Nc1ccc2ccccc2c1Br
inactive: [1] 34.5% | [2] 5.85% | [3] 19.4% | [4] -2.85% | [5] -0.2% | [6] 13.2%

CCOc1ccc2cc3c(nc2n1)[nH]c1ccccc13
inactive: [1] -27.4% | [2] 4.15% | [3] -0.3% | [4] -16.1% | [5] 8.25% | [6] 11.1%

CC1CC=CCC1COB(OCC1CC=CCC1C)OCC1CC=CCC1C (configuration not stated)
inactive: [1] 22.8% | [2] -21.5% | [3] 29.1% | [4] 23.1% | [5] 24.3% | [6] -0.25%

COc1nc2nccc-2c2occn12
inactive: [1] -29.4% | [2] -11.2% | [3] -16.8% | [4] -27.5% | [5] -9.6% | [6] -29.1%
